Assays:
[1] = tested on: Proto-oncogene tyrosine-protein kinase receptor Ret (Homo sapiens), P07949 [Y791F]; settings: at 1 µM
[2] = biological target: Macrophage-stimulating protein receptor (Homo sapiens) (UniProt Q04912); settings: at 0.1 µM
[3] = biological target: Macrophage-stimulating protein receptor (Homo sapiens) (UniProt Q04912); settings: at 1 µM
[4] = biological target: Proto-oncogene tyrosine-protein kinase ROS (Homo sapiens) (UniProt P08922); settings: at 0.1 µM
[5] = biological target: Proto-oncogene tyrosine-protein kinase ROS (Homo sapiens) (UniProt P08922); settings: at 1 µM
[6] = biological target: Proto-oncogene tyrosine-protein kinase Src (Homo sapiens) (UniProt P12931); settings: at 0.1 µM
Proto-oncogene tyrosine-protein kinase Src (Homo sapiens), sequence (P12931 2-536 limits assumed): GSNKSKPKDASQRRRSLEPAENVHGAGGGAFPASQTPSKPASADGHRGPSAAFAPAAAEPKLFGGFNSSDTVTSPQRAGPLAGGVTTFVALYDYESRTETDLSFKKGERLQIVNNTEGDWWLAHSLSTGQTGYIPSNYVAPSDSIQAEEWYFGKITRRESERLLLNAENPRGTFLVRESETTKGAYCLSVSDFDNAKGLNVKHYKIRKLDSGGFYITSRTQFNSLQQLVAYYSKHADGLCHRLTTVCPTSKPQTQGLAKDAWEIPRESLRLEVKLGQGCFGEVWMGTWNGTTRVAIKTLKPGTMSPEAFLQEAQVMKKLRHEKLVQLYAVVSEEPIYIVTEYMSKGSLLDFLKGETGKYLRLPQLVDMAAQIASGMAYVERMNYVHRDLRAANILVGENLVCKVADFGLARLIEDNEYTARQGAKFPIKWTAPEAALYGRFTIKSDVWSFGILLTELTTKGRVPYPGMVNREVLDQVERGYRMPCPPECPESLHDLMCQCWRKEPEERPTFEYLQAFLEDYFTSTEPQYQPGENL

[7] = biological target: Proto-oncogene tyrosine-protein kinase Src (Homo sapiens) (UniProt P12931); settings: at 1 µM
[8] = biological target: Tyrosine-protein kinase Srms (Homo sapiens) (UniProt Q9H3Y6); settings: at 0.1 µM
Tyrosine-protein kinase Srms (Homo sapiens), sequence (Q9H3Y6 whole entry): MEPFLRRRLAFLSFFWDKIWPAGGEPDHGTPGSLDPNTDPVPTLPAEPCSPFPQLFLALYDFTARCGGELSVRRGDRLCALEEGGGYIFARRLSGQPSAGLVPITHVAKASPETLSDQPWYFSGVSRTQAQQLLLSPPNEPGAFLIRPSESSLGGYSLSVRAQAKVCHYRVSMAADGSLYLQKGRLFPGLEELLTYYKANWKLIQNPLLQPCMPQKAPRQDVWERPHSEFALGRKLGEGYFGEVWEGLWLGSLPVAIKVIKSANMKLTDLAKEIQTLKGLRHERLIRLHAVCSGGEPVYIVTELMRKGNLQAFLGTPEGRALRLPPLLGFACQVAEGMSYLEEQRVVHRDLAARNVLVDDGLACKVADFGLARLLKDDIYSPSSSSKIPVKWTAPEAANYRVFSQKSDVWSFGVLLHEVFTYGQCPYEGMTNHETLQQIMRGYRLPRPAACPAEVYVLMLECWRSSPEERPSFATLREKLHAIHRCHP

[9] = biological target: Tyrosine-protein kinase Srms (Homo sapiens) (UniProt Q9H3Y6); settings: at 1 µM
[10] = biological target: Tyrosine-protein kinase SYK (Homo sapiens) (UniProt P43405); settings: at 0.1 µM
[11] = biological target: Tyrosine-protein kinase SYK (Homo sapiens) (UniProt P43405); settings: at 1 µM
[12] = biological target: T1, Tyrosine-protein kinase Tec (Homo sapiens) (UniProt P42680); settings: at 0.1 µM
T1 sequence (whole entry): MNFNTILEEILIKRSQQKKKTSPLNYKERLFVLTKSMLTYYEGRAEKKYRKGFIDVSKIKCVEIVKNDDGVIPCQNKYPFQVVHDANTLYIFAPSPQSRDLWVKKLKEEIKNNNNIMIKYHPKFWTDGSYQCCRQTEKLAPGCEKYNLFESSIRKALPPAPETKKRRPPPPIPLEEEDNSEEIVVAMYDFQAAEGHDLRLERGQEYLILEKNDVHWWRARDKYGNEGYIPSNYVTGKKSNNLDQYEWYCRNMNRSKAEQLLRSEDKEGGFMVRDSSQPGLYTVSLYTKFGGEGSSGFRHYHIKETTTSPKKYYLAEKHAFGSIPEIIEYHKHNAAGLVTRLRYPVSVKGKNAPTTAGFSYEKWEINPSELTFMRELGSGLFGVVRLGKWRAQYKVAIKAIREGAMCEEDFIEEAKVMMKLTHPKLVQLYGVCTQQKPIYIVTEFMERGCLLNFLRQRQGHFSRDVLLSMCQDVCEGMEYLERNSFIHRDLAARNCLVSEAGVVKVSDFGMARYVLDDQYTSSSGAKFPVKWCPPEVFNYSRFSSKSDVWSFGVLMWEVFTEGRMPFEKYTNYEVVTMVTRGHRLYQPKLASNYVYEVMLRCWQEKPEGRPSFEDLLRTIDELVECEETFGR

[13] = biological target: T1, Tyrosine-protein kinase Tec (Homo sapiens); settings: at 1 µM
[14] = biological target: Angiopoietin-1 receptor (Homo sapiens) (UniProt Q02763); settings: at 0.1 µM
Angiopoietin-1 receptor (Homo sapiens), sequence (Q02763 whole entry): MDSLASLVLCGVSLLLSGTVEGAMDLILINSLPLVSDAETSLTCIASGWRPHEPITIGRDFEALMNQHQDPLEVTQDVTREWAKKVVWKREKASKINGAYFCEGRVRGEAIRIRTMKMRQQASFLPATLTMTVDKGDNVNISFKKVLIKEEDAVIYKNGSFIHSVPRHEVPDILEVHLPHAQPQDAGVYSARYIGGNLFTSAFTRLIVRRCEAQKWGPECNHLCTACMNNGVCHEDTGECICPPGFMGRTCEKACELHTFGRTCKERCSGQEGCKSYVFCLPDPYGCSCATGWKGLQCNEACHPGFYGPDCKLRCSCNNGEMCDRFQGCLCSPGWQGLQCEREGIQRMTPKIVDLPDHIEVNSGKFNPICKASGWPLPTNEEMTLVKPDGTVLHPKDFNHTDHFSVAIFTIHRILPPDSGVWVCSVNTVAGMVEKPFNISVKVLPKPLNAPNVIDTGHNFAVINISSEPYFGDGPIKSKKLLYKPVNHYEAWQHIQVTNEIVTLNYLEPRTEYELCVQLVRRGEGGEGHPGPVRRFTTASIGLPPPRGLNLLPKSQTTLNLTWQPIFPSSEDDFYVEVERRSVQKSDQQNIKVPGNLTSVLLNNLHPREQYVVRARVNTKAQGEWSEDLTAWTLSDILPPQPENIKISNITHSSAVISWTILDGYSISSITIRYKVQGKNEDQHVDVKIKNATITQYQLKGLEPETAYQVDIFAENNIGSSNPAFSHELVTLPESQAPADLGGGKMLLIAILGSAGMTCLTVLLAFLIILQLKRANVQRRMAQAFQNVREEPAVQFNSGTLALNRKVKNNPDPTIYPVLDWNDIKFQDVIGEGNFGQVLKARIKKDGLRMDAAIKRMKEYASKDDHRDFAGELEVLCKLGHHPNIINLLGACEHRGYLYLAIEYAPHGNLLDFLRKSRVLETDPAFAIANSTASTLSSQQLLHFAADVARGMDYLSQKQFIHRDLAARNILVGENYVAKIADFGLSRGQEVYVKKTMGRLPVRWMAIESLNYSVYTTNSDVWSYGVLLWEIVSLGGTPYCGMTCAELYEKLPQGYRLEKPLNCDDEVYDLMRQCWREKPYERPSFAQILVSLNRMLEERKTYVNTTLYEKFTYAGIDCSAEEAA

[15] = biological target: Angiopoietin-1 receptor (Homo sapiens) (UniProt Q02763); settings: at 1 µM
[16] = biological target: T2, Non-receptor tyrosine-protein kinase TNK1 (Homo sapiens) (UniProt Q13470); settings: at 0.1 µM
T2 sequence (whole entry): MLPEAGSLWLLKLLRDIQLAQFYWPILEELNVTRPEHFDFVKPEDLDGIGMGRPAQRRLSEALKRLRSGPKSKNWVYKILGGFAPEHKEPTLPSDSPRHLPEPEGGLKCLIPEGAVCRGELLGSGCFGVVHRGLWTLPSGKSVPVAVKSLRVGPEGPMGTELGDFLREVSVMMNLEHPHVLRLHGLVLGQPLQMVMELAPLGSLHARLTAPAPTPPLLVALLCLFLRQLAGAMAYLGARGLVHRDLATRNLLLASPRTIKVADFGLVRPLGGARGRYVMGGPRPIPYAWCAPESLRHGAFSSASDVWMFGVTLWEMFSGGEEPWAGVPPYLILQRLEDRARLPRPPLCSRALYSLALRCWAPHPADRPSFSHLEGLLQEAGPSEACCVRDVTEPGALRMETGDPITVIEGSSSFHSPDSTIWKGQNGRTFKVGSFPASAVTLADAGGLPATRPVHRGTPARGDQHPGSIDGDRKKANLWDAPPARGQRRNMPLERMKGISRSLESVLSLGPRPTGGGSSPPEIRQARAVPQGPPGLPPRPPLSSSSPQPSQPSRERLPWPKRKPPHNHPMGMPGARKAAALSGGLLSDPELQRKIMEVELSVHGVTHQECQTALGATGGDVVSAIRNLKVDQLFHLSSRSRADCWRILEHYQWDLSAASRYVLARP

[17] = biological target: T2, Non-receptor tyrosine-protein kinase TNK1 (Homo sapiens); settings: at 1 µM
[18] = biological target: Activated CDC42 kinase 1 (Homo sapiens) (UniProt Q07912); settings: at 0.1 µM
Activated CDC42 kinase 1 (Homo sapiens), sequence (Q07912 whole entry, looked up): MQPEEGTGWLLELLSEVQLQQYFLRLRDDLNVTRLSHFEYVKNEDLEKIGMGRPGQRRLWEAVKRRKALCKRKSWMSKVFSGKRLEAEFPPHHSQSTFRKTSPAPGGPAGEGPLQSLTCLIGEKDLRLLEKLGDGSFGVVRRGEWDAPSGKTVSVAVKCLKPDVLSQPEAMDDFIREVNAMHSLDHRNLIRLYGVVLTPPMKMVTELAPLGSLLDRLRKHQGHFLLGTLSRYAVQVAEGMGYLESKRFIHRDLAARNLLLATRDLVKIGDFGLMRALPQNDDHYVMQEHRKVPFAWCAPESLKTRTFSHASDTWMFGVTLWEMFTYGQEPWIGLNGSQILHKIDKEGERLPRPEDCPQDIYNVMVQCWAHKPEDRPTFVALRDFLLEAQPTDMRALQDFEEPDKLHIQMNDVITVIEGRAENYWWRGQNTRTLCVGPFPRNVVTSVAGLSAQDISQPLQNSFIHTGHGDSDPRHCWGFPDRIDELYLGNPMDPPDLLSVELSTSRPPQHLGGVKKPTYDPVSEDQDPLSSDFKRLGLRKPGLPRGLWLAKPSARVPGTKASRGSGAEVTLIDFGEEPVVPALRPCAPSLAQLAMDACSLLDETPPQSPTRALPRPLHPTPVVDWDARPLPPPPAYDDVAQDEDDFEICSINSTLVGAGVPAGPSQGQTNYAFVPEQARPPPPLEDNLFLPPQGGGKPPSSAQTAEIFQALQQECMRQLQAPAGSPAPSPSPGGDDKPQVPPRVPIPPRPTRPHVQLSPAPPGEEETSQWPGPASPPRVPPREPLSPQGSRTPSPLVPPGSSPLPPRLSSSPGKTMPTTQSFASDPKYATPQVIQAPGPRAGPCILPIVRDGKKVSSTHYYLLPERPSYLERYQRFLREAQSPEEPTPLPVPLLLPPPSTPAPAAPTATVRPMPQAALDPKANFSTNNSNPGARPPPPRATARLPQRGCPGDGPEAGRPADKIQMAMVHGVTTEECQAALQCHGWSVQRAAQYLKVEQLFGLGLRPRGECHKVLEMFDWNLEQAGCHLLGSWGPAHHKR

[19] = biological target: Activated CDC42 kinase 1 (Homo sapiens) (UniProt Q07912); settings: at 1 µM
[20] = biological target: High affinity nerve growth factor receptor (Homo sapiens) (UniProt P04629); settings: at 0.1 µM;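 note: each value is a mean of replicate percent inhibition readings against TRKA kinase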
High affinity nerve growth factor receptor (Homo sapiens), sequence (P04629 33-796 limits assumed): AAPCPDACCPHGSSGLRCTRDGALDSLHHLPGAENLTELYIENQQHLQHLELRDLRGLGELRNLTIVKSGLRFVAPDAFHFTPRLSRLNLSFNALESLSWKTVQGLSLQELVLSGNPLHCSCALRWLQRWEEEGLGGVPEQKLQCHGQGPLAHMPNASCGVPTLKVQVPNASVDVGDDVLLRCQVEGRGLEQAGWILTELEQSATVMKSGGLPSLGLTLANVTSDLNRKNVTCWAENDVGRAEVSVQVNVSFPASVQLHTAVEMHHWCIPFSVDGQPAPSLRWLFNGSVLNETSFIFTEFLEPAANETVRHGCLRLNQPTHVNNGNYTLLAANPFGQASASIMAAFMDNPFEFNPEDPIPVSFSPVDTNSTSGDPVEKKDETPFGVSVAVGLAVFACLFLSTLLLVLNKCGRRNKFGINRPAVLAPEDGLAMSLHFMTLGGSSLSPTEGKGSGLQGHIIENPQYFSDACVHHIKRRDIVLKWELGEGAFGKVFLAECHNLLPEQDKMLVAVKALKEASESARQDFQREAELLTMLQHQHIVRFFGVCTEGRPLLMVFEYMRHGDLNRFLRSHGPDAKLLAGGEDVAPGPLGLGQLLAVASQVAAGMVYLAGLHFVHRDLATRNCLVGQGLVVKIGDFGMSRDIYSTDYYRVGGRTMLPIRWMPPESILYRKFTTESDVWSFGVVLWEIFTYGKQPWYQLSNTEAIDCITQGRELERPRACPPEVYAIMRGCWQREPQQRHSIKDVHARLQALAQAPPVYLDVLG

Proto-oncogene tyrosine-protein kinase receptor Ret (Homo sapiens), P07949 [Y791F], sequence (P07949 whole entry Y791F): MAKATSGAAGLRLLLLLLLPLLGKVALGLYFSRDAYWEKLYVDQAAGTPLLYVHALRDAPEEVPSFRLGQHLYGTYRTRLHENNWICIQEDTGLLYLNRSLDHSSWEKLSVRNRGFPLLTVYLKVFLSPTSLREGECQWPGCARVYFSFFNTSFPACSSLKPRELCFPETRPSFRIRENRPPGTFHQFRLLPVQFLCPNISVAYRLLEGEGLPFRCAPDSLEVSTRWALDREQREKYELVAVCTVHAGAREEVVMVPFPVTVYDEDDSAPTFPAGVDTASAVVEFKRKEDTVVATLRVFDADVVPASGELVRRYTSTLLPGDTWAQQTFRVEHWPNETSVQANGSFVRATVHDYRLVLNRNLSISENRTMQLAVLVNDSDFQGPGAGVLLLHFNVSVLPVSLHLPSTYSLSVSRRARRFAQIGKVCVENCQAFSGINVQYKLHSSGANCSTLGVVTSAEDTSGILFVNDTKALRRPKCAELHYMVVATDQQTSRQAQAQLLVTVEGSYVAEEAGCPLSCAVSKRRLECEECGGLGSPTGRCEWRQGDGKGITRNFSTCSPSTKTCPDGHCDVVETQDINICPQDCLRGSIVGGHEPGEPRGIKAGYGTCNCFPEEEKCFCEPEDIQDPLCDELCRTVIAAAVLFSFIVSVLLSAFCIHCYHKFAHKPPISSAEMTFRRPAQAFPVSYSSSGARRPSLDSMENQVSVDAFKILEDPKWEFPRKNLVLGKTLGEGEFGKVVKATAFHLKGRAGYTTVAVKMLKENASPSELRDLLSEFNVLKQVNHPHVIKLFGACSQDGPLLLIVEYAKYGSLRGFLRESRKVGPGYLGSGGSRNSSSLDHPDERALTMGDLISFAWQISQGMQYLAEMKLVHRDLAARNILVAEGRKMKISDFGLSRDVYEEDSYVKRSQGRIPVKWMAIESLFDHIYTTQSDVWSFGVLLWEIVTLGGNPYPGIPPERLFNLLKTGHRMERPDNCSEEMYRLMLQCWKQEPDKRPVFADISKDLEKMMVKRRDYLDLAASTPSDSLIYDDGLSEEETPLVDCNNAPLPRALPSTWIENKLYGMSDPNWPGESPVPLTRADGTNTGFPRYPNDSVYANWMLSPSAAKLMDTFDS

Row | SMILES | inhibition [1] | inhibition [2] | inhibition [3] | inhibition [4] | inhibition [5] | inhibition [6] | inhibition [7] | inhibition [8] | inhibition [9] | inhibition [10] | inhibition [11] | inhibition [12] | inhibition [13] | inhibition [14] | inhibition [15] | inhibition [16] | inhibition [17] | inhibition [18] | inhibition [19] | inhibition [20]
1 | CN1CCN(CCCNc2nc3ccc(Oc4ccc(NC(=O)Nc5cc(C(F)(F)F)ccc5F)cc4)cc3[nH]2)CC1 | 83.9% | -2.7% | 5.53% | 5.6% | 9.76% | 4.89% | 3.58% | 2.32% | 0.43% | 0.25% | 0.86% | 0.68% | 5.07% | 9.94% | 53.8% | -0.25% | 4.81% | 2.56% | 5.75% | 2.88%
2 | NS(=O)(=O)c1ccc(Nc2cc(-c3ccc(O)c(F)c3)n[nH]2)cc1 | 55.5% | -1.82% | 10.5% | 0.96% | 3.04% | -0.44% | 8.59% | -1.1% | 1.72% | 3.87% | -1.99% | -1.66% | 0.4% | 2.97% | 21.7% | -4.31% | 24.3% | -1.31% | -1.02% | 5.68%
3 | C[C@@H](Oc1cc(-n2cnc3ccc(OC4CCN(C)CC4)cc32)sc1C(N)=O)c1ccccc1Cl | 22% | 0.07% | 9.84% | 8.31% | 15.5% | 10.3% | 18.7% | -0.74% | -2.64% | -0.76% | 2.16% | 2.27% | 1.73% | 7.19% | 11.9% | 3.41% | 18.1% | -0.17% | 1.13% | 2.29%
4 | Cc1ccc(C(=O)NC(C)C)cc1-c1ccc(C(=O)NCC2CC2)cc1 | -0.37% | -4.49% | 0.06% | -1.39% | 0.55% | -4.72% | -6.71% | -2.42% | 2.24% | -0.72% | -0.36% | -2.75% | -2.37% | -0.76% | -0.28% | -4.74% | -5.58% | -0.81% | 0.35% | -0.37%
5 | Nc1nccc(-c2c(-c3ccc(F)cc3)ncn2C2CCC(O)CC2)n1 (stereo not given) | 25.2% | 3.96% | 13.3% | 28.6% | 76.4% | 0.34% | 18.3% | -0.15% | 2.5% | -1.99% | 4.19% | -0.76% | 5.34% | -0.11% | 4.5% | -3.34% | 8.33% | -0.32% | 0.4% | 0.87%
6 | CCN(CC)Cc1ccc(Nc2nccc(-c3cnn4ncccc34)n2)cc1 | 18.2% | 4.89% | 22.4% | 34.5% | 70.5% | 10.3% | 38.2% | -1.32% | 0.74% | 1.59% | -0.45% | 0.83% | 3.21% | 3.9% | 12.2% | 5.27% | 32% | -0.16% | 3.2% | 2.7%

Reference: ChEMBL document CHEMBL1961873, “Compounds: GSK PKIS; Assays: Nanosyn kinase panel” (2012)
